Potency data for 89 molecules are collected here from PubChem BioAssay AID651597 (National Center for Advancing Translational Sciences (NCATS), 2012).

Among all 1,100 compounds or so, about 390 (35%) were called active. Not shown: some 30% with an inconclusive outcome. Calls come from the whole dose curve; as a rule, active = well fitted inhibition curve with a large enough effect; inconclusive = small, poorly fitted or top-dose-only effect; inactive = flat fitted curve, though single readings scatter. The list shows a part of the results. A call without a number means that no potency is given here.
Potency is the fitted concentration of half-maximal effect.

The assay has as its target Luciferin 4-monooxygenase (Photinus pyralis) (UniProt P08659). Briefly: qHTS of Nrf2 Activators: Hit Validation in Secondary FLuc Assay. Note: nearly all actives have a fitted effect of over 65% in size. The note with it: firefly luciferase inhibition counter-screen, luminescence; series mostly up to 57.5 µM. The gist of the method:
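Counter-screen on purified firefly luciferase with ATP and D-luciferin at Km concentrations; compounds flagged if they inhibit the enzyme, indicating possible reporter stabilization rather than ARE activation.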
For `C[C@H]1CCC[C@]2(C)C[C@H]3OC(=O)C(CN4CCCCCC4)[C@H]3C=C12` (some centres undefined), the Potency entry was “inactive”.
Next, `C/C(=N\NC(=O)c1cccc(Br)c1)c1ccccn1`: 8.49 µM (active).
Next, `O=C1S/C(=C\C=C\c2ccco2)C(=O)N1c1ccc(O)cc1`: 9.53 µM (active); `COc1ccc(/C(N)=N/OC(=O)c2cccc([N+](=O)[O-])c2)cc1`: 1.51 µM (active); `CN1CCN(c2sc(S(C)(=O)=O)nc2S(=O)(=O)c2ccc(Cl)cc2)CC1`: “inactive”.
`Cc1ccc2nsnc2c1NC(=S)NC(=O)c1ccco1`: the Potency entry was “inactive”.
Regarding `COc1ccc(-c2cc3ccccc3oc2=O)cc1NC(=O)c1ccc([N+](=O)[O-])o1`, the Potency entry is “inactive”.
In the case of `O=[N+]([O-])c1ccc(/C=C/c2ccc3cccc([N+](=O)[O-])c3n2)cc1`, the Potency entry is “inactive”.
The result for `CN1CCN(CCCNC(=O)c2cc3c(=O)n(C)c4ccccc4c3s2)CC1` reads “inactive”; that for `C=C1C2=C(C(=O)N1OC)[C@@H](O)[C@@](C)(O)[C@@H](CCCCC)O2`, “inactive”.
As to `O=c1c(Cl)c(N/N=C/c2ccc(Cl)cc2)cnn1-c1ccccc1`, the Potency was 19 µM (active).
Regarding `Cc1ccc(C)c(-c2nnc(NC(=O)c3ccc([N+](=O)[O-])o3)o2)c1`, the Potency result was “inactive”.
Next, `O=C(Nc1nc2c(ccc3ccccc32)s1)c1ccco1`: 4.78 µM (active); `Cc1ccc(Nc2nc(C(N)=O)c(NC(=O)c3ccccc3Br)s2)cc1`: 13.5 µM (active); `O=C(/C=C/c1ccco1)Nc1ccc2nn(-c3ccccc3)nc2c1`: 9.53 µM (active).
For the molecule `O=C(Nc1ccc(N2CCN(C(=O)c3ccc(Cl)cc3)CC2)cc1)c1ccc([N+](=O)[O-])o1`, the Potency result was “inactive”.
Next, `COc1ccc(C(C#N)=C2C=CC(=NO)C=C2)cc1`: 8.49 µM (active); `Cc1csc(NC(=O)Nc2ccccc2[N+](=O)[O-])n1`: 2.69 µM (active).
Turning to `Cc1ncc(N=Nc2ccccc2)c(-c2ccccc2)n1`, the Potency entry was “inactive”.
The result for `Cc1cc(C)c(C#N)c(SCC(=O)c2cccs2)n1` reads 12 µM (active).
Next, `Oc1ccc(Cl)cc1/C=C/c1ccc2cccc(O)c2n1`: 9.53 µM (active); `O=[N+]([O-])c1cccc(-c2nc(-c3ccccn3)no2)c1`: 1.9 µM (active); `COn1c(=O)c(-c2cccc(Br)c2)[n+]([O-])c2ccccc21`: “inactive”.
The result for `Cc1ccc(-c2cc(-c3cccc(F)c3)n[nH]2)c(O)c1` reads 1.2 µM (active); that for `O=C(O)c1ccc2c(=O)n3c(nc2c1)/C(=C/c1cccc(Cl)c1Cl)CC3`, “inactive”.
For `Clc1cccc(Cc2c(-c3ccccc3)nc3c4ccccc4ccn23)c1`, the Potency is 6.01 µM (active).
For the molecule `Cc1cccc2nc3c(nc12)-c1ccccc1C3=O`, the Potency entry was “inactive”.
The result for `Cc1cccn2c(=O)c(C=NCCO)c(NCc3ccco3)nc12` reads “inactive”; that for `Fc1cc(F)c2nc(Nc3nc4cc5c(cc4s3)OCO5)sc2c1`, 5.36 µM (active).
In the case of `Fc1ccccc1-c1nc(-c2ccc(Cl)cc2)no1`, the Potency was 0.478 µM (active).
The result for `O=C(Nc1ccccc1C(=O)N/N=C/c1ccco1)c1ccc(F)cc1` reads 4.78 µM (active).
With `COC(=O)C1=C(C)N(C)C(=O)/C1=C\c1ccco1`, the Potency result is “inactive”.
Next, `COc1cc2c(cc1NC(=O)c1ccccc1F)CCCC2`: 8.49 µM (active); `CCn1nc(C)c(Br)c1-c1nc(-c2cccc(C)c2)no1`: “inactive”; `Cn1nnnc1Sc1ncnc2scc(-c3cccc4ccccc34)c12`: “inactive”.
As for `CSc1nsc(SC)c1C(=O)Nc1ccc(C)cc1`, the Potency entry was “inactive”.
The result for `NC(=O)c1nc(Nc2ccccc2)sc1NC(=O)c1ccccc1Br` reads “inactive”; that for `c1ccc(Cn2ncc3c(NCc4ccco4)ncnc32)cc1`, “inactive”; that for `O=C(Nc1ncnc2sc3c(c12)CCC3)c1ccco1`, “inactive”.
In the case of `C[n+]1c2n(c3ccccc31)N=C(c1ccccc1)CS2`, the Potency entry was “inactive”.
Take `COc1cccc(NC(=O)c2nc(SC)ncc2Cl)c1`: the Potency result is “inactive”.
The result for `O=C1C2C(C(=O)N1/N=C/c1ccc([N+](=O)[O-])o1)C1C=CC2C12CC2` (centres undefined) reads “inactive”.
Take `COc1ccc(NC(=O)c2ccc([N+](=O)[O-])s2)c([N+](=O)[O-])c1`: the Potency result was “inactive”.
For the molecule `CC(=NNC(=O)CSc1nc2ccccc2o1)c1ccco1`, the Potency entry was “inactive”.
For `Cc1sc(NC(=S)NC(=O)c2ccco2)c(C(N)=O)c1C`, the Potency is 1.2 µM (active).
The result for `COC(=O)c1cc2c(s1)-c1cc(F)ccc1OC2` reads “inactive”; that for `CC(=O)COc1ccc2c(c1C)O/C(=C\c1ccco1)C2=O`, 0.601 µM (active); that for `COc1ccc(OC)c(C(=O)Nc2c(O)ccc3ccccc23)c1`, 15.1 µM (active).
On to `O=C1C(=Cc2ccco2)CCCC1=Cc1ccco1`, for which the Potency is 2.69 µM (active).
For the molecule `O=C(NC(=S)Nc1cnc2ccccc2c1)c1ccccc1`, the Potency was 3.38 µM (active).
The result for `CC(=O)OC1(C(C)=O)CCC2C3CC(C(F)(F)F)C4=CC(=O)CCC4(C)C3CCC21C` (centres undefined) reads “inactive”; that for `COC(=O)c1ccccc1NC(=O)c1cccs1`, “inactive”; that for `COc1ccc2[nH]c3c(NCc4ccco4)ncnc3c2c1`, 4.78 µM (active).
As for `CN1CCCC1CCNc1ccc2c(=O)c3ccccc3oc2c1` (centres undefined), the Potency is 6.75 µM (active).
Turning to `O=C(NCc1ccco1)c1cc(=O)c2ccccc2o1`, the Potency entry was “inactive”.
Next, `Cc1ccc(N=C2NC(=O)/C(=C/C=C/c3ccco3)S2)cc1`: 8.49 µM (active).
For `O=C(Nc1cccnc1)C1(F)C(F)(F)C(F)(F)C(F)(F)C(F)(F)C1(F)F`, the Potency entry was “inactive”.
As to `COC(=O)c1ccc2nc(-c3ccco3)c(Cc3ccccc3)n2c1`, the Potency is 3.38 µM (active).
Next, `NC(=O)N/N=C/c1ccccc1OC(=O)c1ccccc1Br`: 10.7 µM (active); `Cc1c(Nc2nc3ccccc3n3cnnc23)cccc1[N+](=O)[O-]`: “inactive”; `O=C(Nc1nc2c(Cl)cccc2s1)c1ccc([N+](=O)[O-])o1`: 10.7 µM (active).
In the case of `CC1(O)c2ccccc2C(=O)N1CCc1ccccc1F` (centres undefined), the Potency is 6.75 µM (active).
Turning to `O=C(Nc1ccc2c(c1)C(=O)NC2=O)c1cccc(C(F)(F)F)c1`, the Potency entry is “inactive”.
In the case of `O=C(NCc1ccccc1)c1c(Cl)nc(Cl)c(Cl)c1Cl`, the Potency entry was “inactive”.
The result for `Cc1ccc(C)c(NC(=O)COC(=O)c2cc(=O)c3ccccc3o2)c1` reads “inactive”; that for `COc1ccccc1NC(=O)CSc1ccc(-c2ccco2)nn1`, 15.1 µM (active); that for `CCOC(=O)c1cnc(-c2ccccc2)nc1-c1ccccc1`, “inactive”.
`Cc1cc(C)cc(NC(=O)Nc2cccs2)c1`: the Potency was 2.39 µM (active).
Next, `COC(=O)c1cc2nc(-c3ccccc3)cc(C(F)(F)F)n2n1`: “inactive”; `O=C(Nc1ccc(Cl)cn1)c1cnn2cccnc12`: 2.39 µM (active).
Next, `O=C(N=Nc1c(O)[nH]c2ccccc12)c1ccco1`: 3.01 µM (active); `Cc1sc(NC(=S)NC(=O)c2ccccc2)c(C#N)c1C`: 12 µM (active).
The result for `O=C(Nc1ncc2c(n1)-c1ccccc1CC2)c1cccs1` reads 10.7 µM (active); that for `CSc1nc(Oc2ccc(Cl)cc2)c2sccc2n1`, “inactive”.
In the case of `Cc1ccc(O)c(NC(=O)c2cccc(NC(=O)c3ccco3)c2)c1`, the Potency is 12 µM (active).
Take `CC(C)c1ccc(NC(=O)c2sccc2-n2cccc2)cc1`: the Potency is 10.7 µM (active).
The result for `O=C1N/C(=N\N=C\c2ccco2)SC1Cc1ccccc1[N+](=O)[O-]` (centres undefined) reads “inactive”; that for `OCC1OC(n2cnc3c(NCc4ccccc4O)ncnc32)C(O)C1O` (centres undefined), “inactive”.
As to `Clc1ccc(-c2nnc(-c3cccc4ccccc34)o2)cc1`, the Potency is 1.35 µM (active).
Take `Cc1[nH]c2ccccc2c1N=Nc1ccccc1F`: the Potency is 19 µM (active).
The result for `CCN1CCN(c2sc(S(C)(=O)=O)nc2S(=O)(=O)c2ccc(Cl)cc2)CC1` reads “inactive”.
Regarding `Nc1ccccc1C=C1Cc2ccccc2C1=O`, the Potency was 0.426 µM (active).
Regarding `S=c1[nH]nc(-c2ccco2)n1/N=C/C(Cl)=C/c1ccccc1`, the Potency is 13.5 µM (active).
Next, `Cc1ccc(NC(=O)CC2S/C(=N/N=C/c3ccco3)NC2=O)cc1Cl` (centres undefined): “inactive”; `Cc1csc2c(=O)sc(NC(=O)c3ccc(F)cc3Cl)nc12`: “inactive”; `Oc1ccc(CNc2ccccc2O)cc1`: 12 µM (active).
The result for `N/C(=N\OC(=O)/C=C/c1ccccc1)c1cccnc1` reads 5.36 µM (active).
Take `N#Cc1c(-c2ccccc2)cc(-c2ccccc2)[nH]c1=O`: the Potency entry is “inactive”.
The result for `O=C(NCCc1c[nH]c2ccccc12)c1ccc([N+](=O)[O-])o1` reads “inactive”.
